The list is not random: actives were taken first. Their share in the collection is about 2.4%.
A3A deaminase = blocks human APOBEC3A ssDNA deamination; P31941; recombinant A3A, FAM/TAMRA ssDNA deamination fluorescence; inhibition, % at 20 µM; hit rate 0.41% among 330,000; AID 493011;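 active = at least 40% inhibition at 20 µM here, with at most 30% in a related deaminase screen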
Target sequence (P31941 whole entry, looked up): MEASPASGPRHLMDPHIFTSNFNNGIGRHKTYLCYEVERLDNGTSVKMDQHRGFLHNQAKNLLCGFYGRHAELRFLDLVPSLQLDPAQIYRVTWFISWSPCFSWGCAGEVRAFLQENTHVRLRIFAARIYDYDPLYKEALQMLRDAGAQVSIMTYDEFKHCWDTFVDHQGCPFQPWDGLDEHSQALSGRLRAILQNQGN
Yeast superoxide = caloric restriction mimetics inhibiting age-related superoxide in yeast; S. cerevisiae aged cells, superoxide DHE fluorescence; stronger effect = lower value; superoxide response (% of plate mean), % at 10 µM; hit rate 0.18% among 330,000; AID 2690;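 active = superoxide response under a set limit, about three screen SD below normal, cut at about 65% in these data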;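 note: yeast aged for seven days with compound at 30 °C before DHE staining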
M18AAP inhibitor = blocks P. falciparum M18 aspartyl aminopeptidase | recombinant PfM18AAP, H-Glu-NHMec fluorogenic cleavage | inhibition, % at 7.35 µM | hit rate 1.2% among 290,000 | AID 1822;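 active = inhibition above the campaign mean inhibition over all tested compounds plus 3 SD, cut at about 28% in these data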
PfGluPho inh = PfG6PD (Plasmodium falciparum) enzyme inhibition | PfGluPho enzyme, NADPH resazurin-diaphorase fluorescence | inhibition, % at 20 µM | hit rate 0.78% among 350,000;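 active = inhibition reaching at least a set limit at 20 µM in the primary screen, cut at about 59% in these data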
A3G deaminase = inhibitors of human APOBEC3G DNA deaminase; Q9HC16; recombinant A3G, ssDNA deamination FAM/TAMRA fluorescence; inhibition, % at 20 µM; AID 493012; hit rate 0.28% among 330,000;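 active = inhibition of at least 40% at 20 µM, with no more than 30% in the related APOBEC3A deaminase screen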
Target sequence (Q9HC16 whole entry, looked up): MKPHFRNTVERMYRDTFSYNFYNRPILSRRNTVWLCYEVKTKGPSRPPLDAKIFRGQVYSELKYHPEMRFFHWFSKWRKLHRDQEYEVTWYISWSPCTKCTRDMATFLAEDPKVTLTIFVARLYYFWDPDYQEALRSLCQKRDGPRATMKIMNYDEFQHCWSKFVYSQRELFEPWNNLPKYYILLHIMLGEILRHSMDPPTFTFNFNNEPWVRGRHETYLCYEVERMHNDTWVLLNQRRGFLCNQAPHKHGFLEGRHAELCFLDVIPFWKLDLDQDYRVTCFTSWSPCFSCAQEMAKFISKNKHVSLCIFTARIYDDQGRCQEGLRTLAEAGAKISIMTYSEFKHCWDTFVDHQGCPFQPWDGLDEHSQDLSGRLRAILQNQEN
PfG6PD confirm = confirmation of Plasmodium falciparum G6PD inhibitors | shares compounds with PfGluPho inh | recombinant PfGluPho, NADPH-diaphorase-resazurin fluorescence | inhibition, % at 20 µM | hit rate 34% among 2,400 | AID 504753;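 active = inhibition of at least 50% at 20 µM in any single replicate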
Diaph ctr 10uM = counter-screen for P. falciparum G6PD inhibitors: diaphorase inhibitors, oxidizers. shares compounds with PfGluPho inh. diaphorase-coupled resazurin reduction, fluorescence, NADPH 10 uM. inhibition, % at 20 µM. hit rate 39% among 820. AID 504862;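 active = average inhibition reaching 50% or more with the compound at 20 µM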;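 note: resorufin red fluorescence formed as diaphorase reduces resazurin using NADPH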
Diaphorase 30uM = counter-screen for P. falciparum G6PD inhibitors: diaphorase inhibitors, oxidizers. hit rate 29% among 820. Diaphorase/resazurin coupled assay, resorufin fluorescence, 30 uM NADPH. inhibition, % at 20 µM. shares compounds with PfGluPho inh. AID 504863;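 active = inhibition averaging 50% or more, tested at 20 µM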
Each line names hits and unclear results; the compound was inactive in the other large screens (follow-up assays come after a bar, where shown).

CNC1=C(N(C(C)=O)c2ccc(Br)cc2)C(=O)c2ccccc2C1=O	none (no result: A3A deaminase, A3G deaminase)
COc1ccc(-c2ccc(-c3cc(=O)oc4cc(OC)c(OC)c(OC)c34)cc2)cc1	none (no result: M18AAP inhibitor)
COCCN(C(=O)COC(=O)C1CC1C)c1c(N)n(Cc2ccccc2)c(=O)[nH]c1=O (stereo unspecified)	none (no result: M18AAP inhibitor)
CCOC(=O)C1=C(C)N(c2ccc(OC)cc2)C(=O)/C1=C\c1cccs1	none
COc1ccc(C(=O)Nc2nnc(S(=O)(=O)N3CCCCCC3)s2)cc1OC	none
COc1ccc(C(=O)Nc2sc(C)c(-c3ccccc3)c2C#N)cc1OC	PfGluPho inh 67 | PfG6PD confirm inactive
O=C(Nc1nnc(S(=O)(=O)N2CCCCC2)s1)c1cccc(Br)c1	PfGluPho inh 100 | PfG6PD confirm 61 | Diaph ctr 10uM 69 | Diaphorase 30uM inactive
CCOC(=O)c1sc(=S)n(C)c1NC(=O)c1ccccc1	PfGluPho inh 64 | PfG6PD confirm inactive
CN(C)S(=O)(=O)c1ccc(C(=O)NCc2nnc(SCC(=O)NCc3ccco3)o2)cc1	none
Cc1ccc(S(=O)(=O)N(CCCc2c(C)nc(N)[nH]c2=O)Cc2ccc([N+](=O)[O-])cc2)cc1	PfGluPho inh 62 (no result: A3A deaminase, Yeast superoxide, M18AAP inhibitor, A3G deaminase) | PfG6PD confirm inactive
O=c1oc(CCO)cc2ccc(Br)cc12	none (no result: M18AAP inhibitor)
Cc1cccc(N2CCN(C(=O)C3CCN(c4ncnc5c4nc4n5CCCCC4)CC3)CC2)c1C	none
Cc1ccc(C)c2c1cc(C)c1nnc(SCC(=O)c3cccs3)n12	PfGluPho inh 60 | PfG6PD confirm inactive
Cc1ccc(C2C3=C(CC(C)(C)CC3=O)NC3=C2C(=O)c2ccccc23)cc1 (stereo unspecified)	none
CC(C)(C)NC(=O)C(c1ccco1)N(Cc1ccc2c(c1)OCO2)C(=O)c1snc(C(N)=O)c1N (stereo unspecified)	none
CC(=NNC(=O)c1ccncc1)c1cccc(Cl)c1	none (no result: A3A deaminase, Yeast superoxide, M18AAP inhibitor, A3G deaminase)
C=CCSc1nnc(NC(=O)CCNC(=O)c2ccccc2Cl)s1	none (no result: A3A deaminase, Yeast superoxide, M18AAP inhibitor, A3G deaminase)
CCC(C)C(=O)Nc1nc(-c2ccc3c(c2)NC(=O)CO3)cs1 (stereo unspecified)	PfGluPho inh 64 | PfG6PD confirm inactive
CC1=NOC(=O)/C1=C\c1ccc(-c2ccccc2Br)o1	PfGluPho inh 95 (no result: A3A deaminase, Yeast superoxide, A3G deaminase) | PfG6PD confirm 51 | Diaph ctr 10uM inactive | Diaphorase 30uM inactive
COc1ccc(N2CCN(C(=S)NCCc3ccccc3)CC2)cc1	none
Cc1ccc(C)c2c1cc(C)c1nnc(SCC(=O)NCc3ccc4c(c3)OCO4)n12	PfGluPho inh 94 | PfG6PD confirm 84 | Diaph ctr 10uM 93 | Diaphorase 30uM 70
CCOC(=O)c1c(C)[nH]c(C)c1C(=O)COC(=O)/C=C/c1ccco1	PfGluPho inh 82 (no result: M18AAP inhibitor) | PfG6PD confirm 67 | Diaph ctr 10uM 74 | Diaphorase 30uM 57
O=C(O)[C@@H]1[C@H]2C[C@H]3c4[nH]c5ccccc5c4CCN3C[C@@H]2CC[C@@H]1O	none (no result: M18AAP inhibitor)
CC1(C)Cc2c(sc3nc(-c4ccccc4)n(N)c(=O)c23)CO1	none
COC(=O)CCCC1=CC2=CC(=O)C(C)(OC(=O)c3cccs3)C(=O)C2=CN1Cc1ccccc1 (stereo unspecified)	PfGluPho inh 74.6 (no result: M18AAP inhibitor) | PfG6PD confirm inactive
COC(=O)c1c(C)n(-c2ccccc2)c2ccc(O)cc12	PfGluPho inh 63 | PfG6PD confirm inactive
CSc1nc(SCC(N)=O)c2c3c(sc2n1)CN(C)CC3	none
O=C(c1cccc(Cl)c1)C1CCCN(C(=O)c2ccc3c(c2)OCO3)C1 (stereo unspecified)	none
O=C1C2C3CC(C(Br)C3Br)C2C(=O)N1c1nccs1 (stereo unspecified)	none (no result: M18AAP inhibitor)
CCCCCC(=O)NC(NC(=S)NC1CCS(=O)(=O)C1)C(Cl)(Cl)Cl (stereo unspecified)	PfGluPho inh 63 | PfG6PD confirm inactive
CC(C)(C)NC(=O)CN(C(=O)CN1C(=O)C(=O)c2ccccc21)C(C)(C)C	none
COc1cc(CN2CCCC(C(=O)c3ccc4c5c(cccc35)CC4)C2)cc(OC)c1O (stereo unspecified)	PfGluPho inh 74 | PfG6PD confirm 79 | Diaph ctr 10uM inactive | Diaphorase 30uM inactive
CC1CCc2[nH]c3ccc(C(=O)N(C)CC(=O)Nc4ccccc4Br)cc3c2C1 (stereo unspecified)	PfGluPho inh 90 (no result: M18AAP inhibitor) | PfG6PD confirm inactive
COc1cccc(-c2nn(C)c3sc(C(=O)NCc4ccc(C)o4)cc23)c1	PfGluPho inh 64 | PfG6PD confirm inactive
O=S(=O)(Nc1ccccc1N1CCOCC1)c1ccc(Cl)cc1	PfGluPho inh 70 (no result: M18AAP inhibitor) | PfG6PD confirm inactive
S=c1[nH]nc(Nc2ccc(Cl)cc2)s1	PfGluPho inh 65 | PfG6PD confirm inactive
O=C(CCn1cnnn1)N1CCCC(Nc2ccc(F)c(F)c2)C1 (stereo unspecified)	none
O=[N+]([O-])c1cc([N+](=O)[O-])c2nonc2c1Nc1ccc(O)cc1	none
O=[N+]([O-])c1ccc(-c2c[nH]c(=S)[nH]2)cc1	PfGluPho inh 64 | PfG6PD confirm inactive
Oc1c(Br)cc(Br)cc1C=Nc1cccc2ncccc12	none (no result: M18AAP inhibitor) | PfG6PD confirm inactive
COC(=O)CCCC1=CC2=CC(=O)C(C)(OC(=O)c3cccs3)C(=O)C2=CN1Cc1ccc2c(c1)OCO2 (stereo unspecified)	none (no result: M18AAP inhibitor)
CC1CCc2nc3sc4c(c3c(N)c2C1)CCCC4 (stereo unspecified)	PfGluPho inh 91 | PfG6PD confirm inactive
COc1c(Cl)cccc1-c1cn2ccc(C)cc2n1	PfGluPho inh 83 | PfG6PD confirm inactive
O=C(CN1CCN(c2ccc(O)cc2)CC1)Nc1ccccc1C(=O)NCCc1ccccc1	PfGluPho inh 70.3 (no result: M18AAP inhibitor) | PfG6PD confirm inactive
COC(=O)c1cc(C)[nH]c2c(C)cc3nc4ccccc4c3c12	PfGluPho inh 71 | PfG6PD confirm inactive
COc1cc(OC)c(OC)cc1/C=C/c1ccnc2ccccc12	PfGluPho inh 87 (no result: A3A deaminase, Yeast superoxide, M18AAP inhibitor, A3G deaminase) | PfG6PD confirm inactive
O=S(=O)(Nc1ccccc1N1CCCCC1)c1ccc(F)cc1	PfGluPho inh 69 | PfG6PD confirm inactive
O=C(COC(=O)c1ccccc1NCCO)Nc1cc(C(F)(F)F)ccc1N1CCOCC1	none
Cc1ccc(-c2nc(COC(=O)C3=NN(c4ccccc4)C(=O)CC3)cs2)cc1	none (no result: M18AAP inhibitor)
COc1ccc2nc3cc(Cl)ccc3c(Nc3cc(C(C)C)c(O)cc3C)c2c1	none
COc1ccc(C(=O)N2CCN(S(=O)(=O)c3ccc(Br)cc3)CC2)cc1	none (no result: M18AAP inhibitor)
CC(C)CN1CCC(=O)N(CCO)CC1	none
N#Cc1c([N+](=O)[O-])cc([N+](=O)[O-])cc1S(=O)(=O)Cc1ccccc1	PfGluPho inh 109.4 (no result: M18AAP inhibitor) | PfG6PD confirm 100.5 | Diaph ctr 10uM 90.5 | Diaphorase 30uM 92.3
O=S(=O)(c1ccc(SCc2c(F)cccc2Cl)nc1)N1CCCC1	none (no result: A3A deaminase, Yeast superoxide, M18AAP inhibitor, A3G deaminase)
COc1ccc(C(C)(C)NC(=O)C2CCC(=O)N(CCCN3CCCC3=O)C2)cc1 (stereo unspecified)	none
COC(=O)c1ccc(NC(C)=O)cc1O	none (no result: A3A deaminase, Yeast superoxide, PfGluPho inh, A3G deaminase)
CCOC(=O)c1c(C)[nH]c(C)c1C(=O)COC(=O)c1cc2ccccc2cc1O	M18AAP inhibitor 53, PfGluPho inh 103 | PfG6PD confirm inactive
Cc1ccc(N(CC(=O)NC2CCCCC2)C(=O)Cn2nnc(-c3ccc(C)o3)n2)cc1	none
CC1=NOC(=O)/C1=C\c1ccc(-c2cccc(Cl)c2)o1	PfGluPho inh 72 | PfG6PD confirm inactive
COc1ccc2nc(-c3ccco3)c(-c3ccco3)nc2c1	none
O=C1CSC(=S)N1N=Cc1ccc2c(c1)OCO2	none (no result: A3A deaminase, Yeast superoxide, M18AAP inhibitor, A3G deaminase)

Source: PubChem (several laboratories)
